Assay outcomes as filed in PubChem BioAssay.
This is a sample that favours compounds with a hit; in the whole collection about 21% have one here.
Pf growth 48h = inhibits P. falciparum growth in the first generation, 48 h | P. falciparum luciferase growth in erythrocytes, 48 h | Potency, µM (top dose mostly 28.7 µM), actives largely listed as inhibitors | 310,000 tested, 5.9% active | AID 504832
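Luciferase-expressing parasites in RBCs, 2% Hct / 0.1% parasitemia final; RPMI 1640 + 0.5% Albumax; 37 C, 5% CO2, one generation; luminescence read-out, lower signal = inhibition.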
Shiga inhibitor = blocks Shiga toxin action in Vero cells. Vero cells, Shiga toxin protein synthesis inhibition reporter. inhibition, % at 38.7 µM. 290,000 tested, 9.2% active. AID 2315; in the data active = inhibition mostly above about 28%, no sharp cut-off; inactive = mostly below about 43%
Pf growth 96h = inhibits malaria parasite growth, 96 h; P. falciparum luciferase reporter growth, 96 h; Potency, µM (doses to about 28.7 µM), hits mostly inhibitors; 320,000 tested, 6.9% active
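Infected RBCs, 2% Hct / 0.05% parasitemia final; luciferase-reporter P. falciparum; cpd 96 h, 37 C, 5% CO2; luciferase detection reagent; luminescence.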
Cycloheximide cs = counter-screen for Shiga toxin inhibitors: cycloheximide protein synthesis inhibition; cell reporter, cycloheximide protein synthesis inhibition counterscreen; max response, %; 300,000 tested, 12% active; AID 2314; in the data active = max response mostly above about 13%, no sharp cut-off; inactive = mostly below about 14%; note: read at 38.3 µM for the half of the compounds with a filed dose
A number is an active result; i = inactive; ? = inconclusive; nt = not tested or not shown; [ ] = dose if it differs, or a comment. Unless noted, calls come from the whole dose curve; as a rule, active = well fitted inhibition curve with a large enough effect; inconclusive = small, poorly fitted or top-dose-only effect, or another doubt; inactive = no such curve, though single readings can be large or run the other way.

SMILES	Pf growth 48h	Shiga inhibitor	Pf growth 96h	Cycloheximide cs
CCOc1ccc(CCNc2nc3ccccc3n3cnnc23)cc1OCC	?	i	?	i
Cc1cccc(NC(=O)/C=C/c2cccs2)n1	i	40	i	33
CC1(C)NC(=O)N(CC(=O)OCC(=O)N2CCN(S(=O)(=O)c3ccccc3)CC2)C1=O	i	nt	i	nt
COc1ccc(NC(=O)[C@H](C)NC(=O)C2CCN(S(=O)(=O)c3ccc(C)cc3)CC2)cc1	i	i	?	i
Cc1cc(=O)[nH]c(SCCc2ccccc2)n1	i	i	i	i
Fc1ccc2[nH]c3c(N4CCc5ccccc5C4)ncnc3c2c1	2.9µM	i	1.9µM	i
CCc1ccc(NC(=O)C2CCN(S(=O)(=O)c3ccc4c(c3)CC(C)N4C(C)=O)CC2)cc1 (configuration not stated)	?	i	?	i
C/C(=N\OCc1ccccc1C#N)c1cc2ccccc2o1	i	71	i	36
Cc1ccccc1OCC(O)Cn1c2ccccc2c2ccccc21 (configuration not stated)	8.3µM	i	12µM	i
CCCCCCCCSc1nnc(CSc2nc3nc(C)cc(C)n3n2)o1	12µM	i	?	i
O=C(CNCc1ccccc1)NCCCN1CCCC1=O	i	i	i	i
CCCNC(=O)c1cccc(COc2ccccc2OC)c1	i	123.3	i	49.9
Cc1cccc(NC(=O)NCC(c2ccc(F)cc2)N2CCN(C)CC2)c1 (configuration not stated)	?	i	?	19.4
CC(=O)c1ccc(O)c(CSC2=NCCS2)c1	i	i	i	i
Cc1ccc(S(=O)(=O)c2c(C)cc(-c3ccccc3)[nH]c2=O)cc1	i	i	i	i
Cc1nn(Cc2ccc(Cl)cc2Cl)c(C)c1NC(=O)c1nn(C)cc1Cl	i	i	?	i
CCOc1ccccc1CN1C(=O)NC2(CCCCCC2)C1=O	i	i	i	i
Cc1cccc(OCCN2C(=O)c3ccccc3C2=O)c1	i	89	i	49
COc1ccc(OCCn2c(=O)sc3ccccc32)cc1	i	80.6	2.94µM	24.6
Cc1cc(C)nc(/N=C(\N)Nc2ccc(OCCC(C)C)cc2)n1	10µM	i	?	i
Cn1nnc(NC(=S)NC(=O)/C=C/c2ccco2)n1	i	i	i	i
Cn1nc(-c2ccccc2)cc1NC(=O)Nc1ccccc1F	i	i	i	36
CCN(CC)CCC(=O)Nc1ccc2c(c1)N(C(=O)CN(CC)CC)c1ccccc1CC2	10µM	i	?	i
CNCCc1ccc(OC)c(OC)c1	i	i	i	i
Cc1ccccc1OCCn1c(=O)sc2ccccc21	13.1µM	i	i	i
SMILES	Pf growth 48h	Shiga inhibitor	Pf growth 96h	Cycloheximide cs
NC(=O)N/N=C/c1cn(-c2ccccc2)nc1-c1ccccc1	i	60	?	31
O=C(c1cc2c(s1)-c1ccccc1OC2)N1CCc2ccccc2C1	i	56.4	?	87.1
COC(=O)c1ccc(NC(=O)c2cn(-c3cccc(C)n3)cn2)cc1	i	i	i	i
O=C(CCCc1nc2ccccc2s1)NNC(=O)CCN1CCN(Cc2ccccc2)CC1	i	i	i	i
CN(C)c1cc(N)c2c(n1)CCC2 (tested in a mixture with another compound)	i	i	i	i
Cc1cc(C)c2nc(-c3ccccn3)cc(C(=O)N3CCCC3)c2c1	i	i	i	i
CC(C)NCC(O)COC1C2CC3CC(C2)CC1C3 (configuration not stated)	8.3µM	i	i	i
O=C(Nc1cccc(-c2nc3ncccc3o2)c1)c1cc2ccccc2o1	?	85	i	22
CCCSc1ccc(-c2nn(-c3ccccc3)cc2/C=C(/C#N)C(=O)NCCCOC)cc1	i	i	3.7µM	i
C=CCN=C1SC(C)C(=O)N1S(=O)(=O)c1ccccc1 (configuration not stated)	i	i	7.38µM	i
S=C(Nc1ccccc1)N1N=CCC1c1ccccc1 (configuration not stated)	i	77.6	nt	25.9
CCOC(=O)C(C)NC(=O)c1cn(-c2ccc(OC)cc2)c(=O)c2ccccc12 (configuration not stated)	i	i	i	i
O=C(NCc1ccccc1)C12CN(Cc3ccccc3)CC1C(c1ccc([N+](=O)[O-])cc1)=NO2 (configuration not stated)	12µM	i	?	i
COc1ccc(NC(=O)Cn2c(=O)n(-c3ccc(OC)cc3OC)c(=O)c3c(C)c(C)sc32)cc1	?	i	12µM	i
COC(=O)c1ccccc1NC(=O)N1CCN(c2ccc(OC)cc2)CC1	i	i	?	i
Cc1cccc(N(C)C(=O)c2cnn(-c3ccccc3)c2C)c1	i	40	i	24
COc1ccc2c(c1)CC/C2=N\OC(=O)c1cccc(C)c1	?	139	i	52
Cc1cc(C)c2c(c1)cc(C)c1nnc(SCC(=O)N3CCCc4ccccc43)n12	i	i	5.9µM	i
O=C(NC(=S)NNC(=O)c1ccco1)c1ccccc1	i	i	?	i
COc1ccc(C2=NS(=O)(=O)N(C)C(C(=O)Nc3ccc(F)cc3F)=C2)cc1	i	i	i	i
CSc1ccccc1NC(=O)CN(C)CC(=O)c1c(C)[nH]c2ccccc12	4.1µM	nt	?	nt
CCN(C(=O)c1ccc2c(Cl)c3c(nc2c1)CCC3)c1cccc(C)c1	?	i	?	22.1
C/C(=N/NC(=O)Cc1cccs1)c1ccco1	i	27.2	i	22.0
O=C(CN1C(=O)c2cccc([N+](=O)[O-])c2C1=O)N1CCN(S(=O)(=O)c2ccccc2)CC1	i	nt	i	nt
Cc1ccc(/C=C2/SC(=O)NC2=S)o1	i	i	i	i
SMILES	Pf growth 48h	Shiga inhibitor	Pf growth 96h	Cycloheximide cs
COc1cc(CN(CCN(C)C)Cc2ccccc2)ccc1OCc1ccccc1	?	i	?	i
COc1ccccc1C(CNC(=O)c1cccc(S(=O)(=O)Nc2ccc(C)cc2)c1)N(C)C (configuration not stated)	?	i	?	i
COc1ccc(NC(=O)c2cccn2-c2nnc(N3CCCCC3)s2)cc1	nt	i	nt	i
COc1ccccc1CNC(=O)C1CC(c2ccccc2F)=NO1 (configuration not stated)	i	44	i	18
CCOc1ccc(NC(=O)CCN2C(=O)c3ccccc3C2=O)cc1	i	i	i	i
O=C(CSc1ccccc1)NN1C(=O)c2ccccc2C1=O	i	i	9.3µM	i
CCOC(=O)N1CCC(N(CCN(C)C)C(=S)Nc2ccc(OCC)cc2)CC1	i	i	i	i
CC(C)CCNC(=O)c1ccc(NC(=O)C2=CSCCO2)cc1	i	59	i	24
O=S(=O)(Nc1cccnc1)c1cccs1	nt	i	i	i
Cc1cccc(N2C(=S)NC3c4ccccc4OC2(C)C3C(=O)N(C)C)c1 (configuration not stated)	i	i	9.3µM	i
C=CCNC(=O)N1CCC(n2nccc2NC(=O)CCc2ccccc2)CC1	i	i	?	i
O=C(c1ccco1)N1CCN(C(c2ccc(Cl)cc2)c2nnnn2Cc2ccccc2)CC1 (configuration not stated)	12µM	i	10µM	13
